# According to PubChem BioAssay (EPA / NIEHS):
# Results filed as inconclusive are left out. Calls of active or inactive are those of the source. The calls were made as follows, unless noted: active = hit-call score of the fitted dose curve at least 0.9, where 1 is the maximum; inconclusive = response in the unintended direction; inactive = score below 0.9.
# Assays:
# [1] = system: Sodium/Iodide Symporter (NIS), SLC5A5 (gene 6528); assay: CPHEA_Stoker_NIS_Inhibition_RAIU: CPHEA's Radioactive Iodide Uptake (RAIU) Assay for Sodium/Iodide Symporter (NIS) Inhibition, Stoker and Laws Labs (AID 2283841)
# Method in brief: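 hNIS-HEK293T-EPA cells incubated 2 h at room temperature with compound (0.001–100 uM, 0.5% DMSO) and 329 pM final 125I in HBSS/10 mM HEPES, pH 7.4. Intracellular 125I counted; normalised to DMSO maximal uptake, triplicate, three biological replicates.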
# [2] = CPHEA_Stoker_NIS_Cytotoxicity: Cytotoxicity Assessment for CPHEA's Radioactive Iodide Uptake (RAIU) Assay for Sodium/Iodide Symporter (NIS) Inhibition, Stoker and Laws Labs (AID 2283897);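 as to AC50: active means loss of ATP signal versus DMSO meaning cytotoxicity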
# Method in brief: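 hNIS-HEK293T-EPA cells, human NIS expressed in HEK293T, treated 2 h with chemicals (0.001–100 uM, 0.5% final DMSO). ATP content read by CellTiter-Glo luminescence; loss of signal analysed relative to DMSO.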
# [3] = CEETOX_H295R_11DCORT_noMTC: CeeTox H295R High-throughput Steroidogenesis Assay for 11-Deoxycortisol (11DCORT), maximum tolerated concentration (MTC) filtered results only (AID 2283911; active = hit-call score of the fitted dose curve at least 0.9, where 1 is the maximum; inactive = score below 0.9); conditions: actives raise or lower the signal
# Method in brief: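 H295R cells were prestimulated 48 h with 10 uM forskolin, then exposed 48 h to chemical (0.1% DMSO final). 11-Deoxycortisol in the medium was measured by MTBE extraction and HPLC-MS/MS, with bidirectional fitting versus DMSO and no MTC filtering of concentrations.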
# [4] = CEETOX_H295R_OHPREG_noMTC: CeeTox H295R High-throughput Steroidogenesis Assay for OH-Pregnenolone (OHPREG), maximum tolerated concentration (MTC) filtered results only (AID 2283912; active = hit-call score of the fitted dose curve at least 0.9, where 1 is the maximum; inactive = score below 0.9); conditions: actives raise or lower the signal
# Method in brief: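 Steroidogenesis in H295R cells (OECD 456, modified): after 48 h forskolin priming and 48 h chemical treatment, secreted 17alpha-hydroxypregnenolone is measured by HPLC-MS/MS. Activity is fitted in both directions against DMSO; concentrations are not filtered by MTT-based MTC.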
# [5] = CEETOX_H295R_OHPROG_noMTC: CeeTox H295R High-throughput Steroidogenesis Assay for OH-Progesterone (OHPROG), maximum tolerated concentration (MTC) filtered results only (AID 2283914; active = hit-call score of the fitted dose curve at least 0.9, where 1 is the maximum; inactive = score below 0.9); conditions: actives raise or lower the signal
# Method in brief: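 Forskolin 10 uM, 48 h prestim → test cmpd in DMSO (0.1% final), 48 h → medium MTBE extraction → LC-MS/MS quant of 17alpha-OH-progesterone. Bidirectional fit vs DMSO; no MTT-based MTC filtering.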
smiles,measurement,setting,value
OCC(F)(F)C(F)(F)C(F)(F)C(F)(F)C(F)(F)C(F)(F)C(F)(F)C(F)(F)CO,AC50,[1],18.3 µM (active)
C=CC(=O)OCCC(F)(F)C(F)(F)C(F)(F)C(F)(F)F,outcome,[1],inactive
CCCCCCCCCc1ccc(OCCO)cc1,AC50,[1],7.03 µM (active)
same,AC50,[2],24.3 µM (active)
O=C(O)CCC(F)(F)C(F)(F)C(F)(F)C(F)(F)C(F)(F)C(F)(F)C(F)(F)F,outcome,[1],inactive
CCCCCCCC/C=C\CCCCCCCC(=O)N(C)CC(=O)O,outcome,[2],inactive
CCCCCCCCCCCCCC[P+](CCCC)(CCCC)CCCC,AC50,[1],9.92 µM (active)
same,AC50,[2],15.9 µM (active)
Nc1c(Br)cc([N+](=O)[O-])cc1Br,outcome,[3],inactive
same,outcome,[4],inactive
same,AC50,[5],20.7 µM (active)
OCCCCC(F)(F)C(F)(F)C(F)(F)C(F)(F)F,outcome,[1],inactive
CC(C)Nc1ccc(NC(C)C)c2c1C(=O)c1ccccc1C2=O,outcome,[1],inactive
same,AC50,[2],15.3 µM (active)
CCC(Cc1c(I)cc(I)c(N)c1I)C(=O)O (centres undefined),outcome,[1],inactive
same,outcome,[2],inactive
CCN=c1cc2oc3cc(NCC)c(C)cc3c(-c3ccccc3C(=O)OCC)c-2cc1C,AC50,[1],3.23 µM (active)
same,AC50,[2],30.8 µM (active)
NS(=O)(=O)C(F)(F)C(F)(F)C(F)(F)C(F)(F)C(F)(F)C(F)(F)F,outcome,[1],inactive
O=C1C=CC(=O)N1c1ccccc1,AC50,[1],9.92 µM (active)
same,AC50,[2],81.6 µM (active)
CC(C)(C)c1cc(CCC(=O)NCCCCCCNC(=O)CCc2cc(C(C)(C)C)c(O)c(C(C)(C)C)c2)cc(C(C)(C)C)c1O,outcome,[3],inactive
same,outcome,[4],inactive
same,AC50,[5],0.203 µM (active)
CCCCCCCCCCCCC[N+](C)(C)Cc1ccccc1,AC50,[1],11.2 µM (active)
same,outcome,[2],inactive
OCC(O)CC(F)(F)C(F)(F)C(F)(F)C(F)(F)C(F)(F)C(F)(F)C(F)(F)C(F)(F)F (centres undefined),outcome,[1],inactive
CCc1cc(Cc2cc(CC)c(N)c(CC)c2)cc(CC)c1N,AC50,[1],20 µM (active)
same,outcome,[2],inactive
